Shown are actives, neighbours in structure and some others; about 21% of the full set was active somewhere.
Pf growth 96h: P. falciparum growth inhibition at 96 hour, primary screen for plastid delayed-death inhibitors. P. falciparum luciferase reporter growth, 96 h. Potency, µM (titrated, usually from 28.7 µM), for inactives: at the top dose activity change, negative = inhibition, actives largely listed as inhibitors. 320,000 compounds, 6.9% hits. AID 504834; also: potency is read from the fitted curve at half-maximal effect; % is scaled to controls: 0 for no effect and ±100 for the full control effect
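Cell-based qHTS: luciferase-tagged P. falciparum in erythrocytes (2% hematocrit, 0.05% parasitemia final) incubated with compounds for 96 hours, 37 C, 5% CO2; luciferase detection reagent then added and luminescence measured.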
FBPA Giardia inh: blocks Giardia fructose-bisphosphate aldolase activity; Potency, µM (highest dose often 59.6 µM), inactives show at the top dose activity, negative = inhibition, actives largely listed as inhibitors; 290,000 compounds, 0.71% hits; AID 2451; purified Giardia FBPA; also: potency is read from the fitted curve at half-maximal effect; % is scaled to controls: 0 for no effect and ±100 for the full control effect; nearly all actives have a fitted effect of over 55% in size
Target sequence (A8B2U2 whole entry, looked up): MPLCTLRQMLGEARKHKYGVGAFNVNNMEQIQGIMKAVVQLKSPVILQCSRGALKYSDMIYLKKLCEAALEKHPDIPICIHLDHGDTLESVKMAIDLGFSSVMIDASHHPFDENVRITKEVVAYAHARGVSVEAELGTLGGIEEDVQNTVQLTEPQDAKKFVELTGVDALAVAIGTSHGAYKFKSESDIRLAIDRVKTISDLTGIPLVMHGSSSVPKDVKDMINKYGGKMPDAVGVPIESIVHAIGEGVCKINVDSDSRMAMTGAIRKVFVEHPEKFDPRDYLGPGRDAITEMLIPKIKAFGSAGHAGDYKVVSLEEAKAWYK
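40 nM FBPA preincubated 10 min at RT with compound (up to 57.5 uM final), then substrate plus GAPDH/TPI/NAD/arsenate coupling and diaphorase/resazurin added. Fluorescence read after 20 min at RT, 525/598 nm.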
CHX counter: affects cycloheximide protein synthesis inhibition readout, counter-screen. AID 2314. max response, %. cell reporter, cycloheximide protein synthesis inhibition counterscreen. 300,000 compounds, 12% hits; in the data active = max response mostly above about 13%, no sharp cut-off; inactive = mostly below about 14%; also: read at 38.3 µM for the half of the compounds with a filed dose; 0% is about no effect
NS1 inh: inhibitors of influenza NS1 protein function | Potency, µM (titrated, usually from 46.1 µM), inactives show at the highest dose activity, positive = more growth | 270,000 compounds, 0.4% hits | AID 2326; calls by dose curve; also: potency is read from the fitted curve at half-maximal effect; actives are rising curves; nearly all actives have a fitted effect of over 50% in size
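OD600 was taken as the measure of yeast growth restored by compound in an NS1-expressing S. cerevisiae strain. Cells had been washed out of glucose medium and diluted 1:100 into galactose -URA medium, pH 6.0.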
Pf growth 48h: P. falciparum growth inhibition at 48 hours (one generation). 310,000 compounds, 5.9% hits. Potency, µM (doses to about 28.7 µM), for the others: at the highest dose activity change, negative = inhibition, hits mostly inhibitors. AID 504832. P. falciparum luciferase growth in erythrocytes, 48 h; also: potency is read from the fitted curve at half-maximal effect; % is scaled to controls: 0 for no effect and ±100 for the full control effect
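Read-out is firefly luciferase luminescence from an integrated reporter in P. falciparum, so falling signal marks reduced parasite growth. Infected erythrocytes were at 2% hematocrit and 0.1% parasitemia (final) in Albumax-supplemented RPMI 1640.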
Shiga toxin inh: blocks Shiga toxin action in Vero cells | Vero cells, Shiga toxin protein synthesis inhibition reporter | inhibition, % at 38.7 µM | 290,000 compounds, 9.2% hits | AID 2315; in the data active = inhibition mostly above about 28%, no sharp cut-off; inactive = mostly below about 43%; also: 0% is about no effect
* = called active by the depositor; ? = inconclusive; · = no result given. Unless noted, calls follow the shape of the dose curve; as a rule, active = well fitted curve in the direction sought with a large enough effect; inconclusive = small, poorly fitted or top-dose-only effect, or another doubt; inactive = no such curve, though single readings can be large; an effect the other way counts as inactive or inconclusive.

SMILES | Pf growth 96h | FBPA Giardia inh | CHX counter | NS1 inh | Pf growth 48h | Shiga toxin inh
CCc1ccc(-c2nc(CS(=O)CC(=O)NC3CCCCCC3)c(C)o2)cc1 (stereo not given) | 8.28µM* | · | 14.4* | ? | 20.7% | 14.8
CC(=O)NCCC(=O)Nc1cc(S(=O)(=O)N2CCCCC2)ccc1Oc1ccccc1 | ? | · | -4.3 | 5.7% | 21.9% | -8.9
COc1ccc(NC(=O)CN2C(=O)NC3(CCCC3)C2=O)cc1OC | 26.1% | -2.1% | 1.0 | -6.1% | 2.8% | 25.1
CC(=O)Nc1cccc(OCCCNC(=O)C2CCC2)c1 | -2.2% | 6.4% | 6.6 | 2.0% | -16.7% | 11.9
Cc1ccc(-c2cc(C(=O)N3CCN(c4ccc(F)cc4)CC3)c3ccccc3n2)o1 | ? | 0.0% | 28.8* | -63.1% | -2.1% | 44.7
Cc1ccc(NC(=O)C(c2ccccc2)N2CCN(CC(=O)NC3CC3)CC2)cc1 (stereo not given) | ? | · | · | · | 13.1µM* | ·
Cc1noc(C)c1C(=O)Nc1nc2ccc(Cl)cc2s1 | 49.0% | · | 41.9* | -22.2% | 50.1% | 89.2*
CC(=O)NCCNc1nc(-c2cccc(C#N)c2)nc2ccccc12 | · | -10.0% | · | · | · | ·
Cc1noc(C)c1COC(=O)CCCc1nc2ccccc2s1 | 5.22µM* | -0.9% | -2.7 | -10.3% | -18.3% | -7.7
CCN(CC)S(=O)(=O)c1ccc2c(c1)nc(CCC(=O)Nc1ccc(N3CCOCC3)cc1)n2C | ? | 0.7% | -0.8 | · | 14.7µM* | 2.9
COc1ccc(-c2cc(C(=O)N3CC(C)CC(C)C3)c3ccccc3n2)cc1 (stereo not given) | 3.7µM* | · | · | · | 2.94µM* | ·
Cc1cc(C)c2oc(-c3ccc(Cl)c(NC(=O)c4ccc(C#N)cc4F)c3)nc2c1 | 0.9% | 0.4% | 48.1* | -0.3% | ? | 39.2*
CN(Cc1ccccc1Cl)C(=O)CCNC(=O)c1ccco1 | -29.5% | · | · | · | ? | ·
O=c1cccc2n1CC1CC2CN(Cc2cccc(Cl)c2Cl)C1 (stereo not given) | · | -8.7% | -5.6 | -85.5% | 4.65µM* | 8.3
COc1cc(NC(=O)CCc2ccccc2)nc(OC)n1 | 1.3% | 4.1% | 35.1* | -9.2% | 17.6% | 48.1*
CCCCC[n+]1ccn(C2=C([O-])c3ccccc3C(=O)/C2=N\S(=O)(=O)c2ccc(Cl)cc2)c1 | ? | ? | 1.7 | -6.0% | 0.0% | 19.5
CCc1c(C)c(C#N)c2nc3ccccc3n2c1NCCN(C)C | -11.4% | -12.5% | -1.7 | -56.0% | 9.28µM* | -11.4
COC(=O)c1ccc(NC(=O)C(=O)N2CCN(C(=S)Nc3ccc(OC)cc3)CC2)cc1 | ? | -0.1% | -2.8 | 16.0% | ? | -10.0
COc1ccc(Cl)cc1S(=O)(=O)NCc1nc2nc(C)cc(C)n2n1 | ? | 3.9% | -1.7 | -0.7% | -5.1% | 4.3
O=C1NO[C@@H]2CN[C@@H](C(=O)O)[C@H]12 | · | -1.3% | · | · | · | ·
CCCCc1nc2cc(C(=O)N3CCN(c4cnccn4)CC3)ccc2o1 | -24.2% | 12.1% | 11.5 | 1.4% | -3.6% | 11.5
Cc1ccc(CC(=O)Nc2nc3ccccc3[nH]2)cc1C | ? | 0.8% | 27.9 | -3.8% | ? | 41.2
Cc1cc(C)c2ccc(N)nc2c1O | 196.0% | 12.0% | -1.1 | -58.0% | 4.15µM* | -6.3
CCC(C(=O)NCc1ccc(F)cc1)N(Cc1cccs1)C(=O)c1snc(C(N)=O)c1N (stereo not given) | 11.3% | -2.9% | -1.2 | 0.2% | -20.8% | -9.0
Cc1ccc(S(=O)(=O)N(C)c2ccc3sc(C)nc3c2)cc1 | 30.5% | -12.1% | -2.4 | -32.8% | 21.0% | -17.2
SMILES | Pf growth 96h | FBPA Giardia inh | CHX counter | NS1 inh | Pf growth 48h | Shiga toxin inh
COc1cc(-c2nc3n(c(=O)c2C#N)CCS3)cc(OC)c1OC | 0.657µM* | -1.0% | -3.2 | 12.0% | ? | -15.7
CCOC(=O)C1C(C(=O)OC)=C(c2ccc(F)cc2)c2ccc(OC)cc2N1S(=O)(=O)C(F)(F)F (stereo not given) | · | -10.6% | 5.9 | · | · | 28.0
Cc1cc(C)c(S(=O)(=O)n2ccc(-c3ccc(OCCN(C)c4ccccn4)cc3)n2)c(C)c1 | 7.38µM* | 3.8% | 0.4 | 26.2% | 1.85µM* | -3.4
CNC(=S)NNC(=O)c1cc(C(C)(C)C)nn1Cc1ccc(F)cc1 | ? | -0.5% | -2.7 | -1.0% | ? | -5.8
Nc1ncnc2c1ncn2[C@H]1O[C@@H](CO)[C@@H](O)[C@H]1N | · | · | · | -2.0% | · | ·
COc1ccc(/C=C/C(=O)O)cc1S(=O)(=O)N1CCCCC1 | 15.9% | 20.4% | 0.4 | 4.8% | 7.9% | -8.8
Nc1c(N(CCC2=CCCCC2)C(=O)C2CC2)c(=O)[nH]c(=O)n1Cc1ccccc1 | ? | 19.4% | -2.0 | -8.1% | -10.2% | 13.6
O=C(CN1CCc2ccccc2C1)Nc1ccc(F)cc1 | 0.0% | 16.7% | -1.9 | 0.4% | -0.9% | -5.6
CCn1cc(/C=C/C(=O)c2ccc(O)cc2)c(C)n1 | 140.5% | -18.7% | 12.9* | 5.4% | 38.4% | 15.2
COCCCNc1nc(N)c([N+](=O)[O-])c(N2CCCCCC2)n1 | -81.6% | -1.7% | 5.7 | -6.0% | ? | -2.1
CCC(C)NC(=O)C1CC(=O)N(CCc2ccc(F)cc2)C1 (stereo not given) | 75.7% | 15.8% | -1.2 | 15.5% | 7.6% | -13.0
COc1cccc(NC(=O)c2ccc(NC(=O)C(C)(C)C)cc2)c1 | 30.9% | -4.3% | 54.2* | -2.8% | 192.2% | 56.1*
CC(CC(=O)Nc1nc2ccccc2[nH]1)c1ccccc1 (stereo not given) | · | 7.6% | 45.6* | -4.3% | 98.7% | 84.4*
CCC(C)(C)n1nnnc1C(c1ccc(C)cc1)N(Cc1ccco1)Cc1cccs1 (stereo not given) | · | -3.3% | 8.6 | 11.0% | 4.65µM* | 20.0
COCCNc1ccc([N+](=O)[O-])cc1C(=O)NC1CCCc2ccccc21 (stereo not given) | ? | 7.7% | -2.6 | -3.8% | ? | 2.5
CCOC(=O)c1ccc(NC(=S)N2CCC(O)CC2)cc1 | 14.3% | -8.5% | 39.2* | 10.4% | 72.9% | 65.6
C=C[C@]1(C)C[C@H](OC(=O)CO)[C@]2(C)C3C(=O)CC[C@]3(CC[C@H]2C)[C@H](C)[C@H]1O (stereo not given in full) | · | · | · | -7.7% | · | ·
O=C(Nc1cccc(C(=O)Nc2ccccc2F)c1)c1ccccc1 | 8.1% | 12.8% | -3.6 | -7.1% | 18.1% | 2.5
O=C(CNC(=O)c1ccccc1Br)N/N=C/c1ccc(O)cc1 | ? | 9.7% | 10.6 | · | 203.4% | -4.4
CC(Cc1ccccc1)C(=O)Nc1ccc(Br)cc1 (stereo not given) | 2.7% | 0.7% | 36.2* | -25.5% | -21.2% | 99.8*
